The values below come from PubChem BioAssay (NCATS).

The subject of test [1] is Tov-21-G. Briefly: Primary qHTS to identify gynecologic anti-cancer compounds using libraries of approved drugs and bioactive compounds (AID 1345084). Note: % is set by controls: 0 for no effect and ±100 for the full control effect; nearly all actives have a fitted effect of over 55% in size. The conditions noted are these: Gynecologic cancer cell panel viability, ATPlite luminescence, 48 h; series mostly up to 57.5 µM. The gist of the method:
(§1)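 Cells, 1,000 per well, plated 16 h, then exposed 48 h at 37 C to compounds. Viability by ATPlite luminescence after 15 min at room temperature.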

In test [2] the test system is Tov112D. Described as above. The conditions noted are these: Gynecologic cancer cell panel viability, ATPlite luminescence, 48 h; series mostly up to 57.5 µM. The gist of the method: as §1
Test [3] in a line: Drug repurposing screens with cells derived from glioblastoma tumor samples (AID 1345199). For activity, negative = cell killing: % is set by controls: 0 for no effect and ±100 for the full control effect. Note: nearly all actives have a fitted effect of over 40% in size. Note: potency is the fitted concentration of half-maximal effect. The conditions noted are these: GBM patient neurospheres viability, ATP luminescence, 48 h. The essentials:
(§2)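 Four patient lines of CD133+ GBM neurospheres were screened at several concentrations; hits were retested in those lines plus three slower-growing GBM lines, using 48-hour treatment and ATP-based viability.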

Test [4] deals with astro. Described as above. The note with it: viability, ATP luminescence, 48 h; series mostly up to 45.9 µM. The gist of the method: as §2
Test [5] addresses Nuclear receptor subfamily 1 group I member 2 (Rattus norvegicus) (UniProt Q9R1A7). Briefly: qHTS assay for small molecule activators of the rat pregnane X receptor (rPXR) signaling pathway (AID 651751; call rule not given here; note: 0% is about no effect). The conditions noted are these: rPXR reporter cells, luciferase (One-Glo), 24 h.
Test [6] can be described thus: qHTS assay for small molecule activators of the human pregnane X receptor (PXR) signaling pathway (AID 720659; call rule not given here; note: 0% is about no effect).
Where [7] appears, read: at 20 µM (top of the series), tumour line C.
The mark [8] stands for this setting: at 21.2 µM (top of the series), tumour line B.
[9] abbreviates: at 21.2 µM (top of the series), tumour line D.
The mark [10] stands for this setting: at 21.3 µM (top of the series), tumour line A.
The mark [11] stands for this setting: at 45.9 µM (top of the series), tumour line B.
[12] abbreviates: at 45.9 µM (top of the series), tumour line D.
The mark [13] stands for this setting: at 46 µM (top of the series), tumour line A.
Setting [14] is: at 46.1 µM (top of the series), tumour line C.

Values joined by “and” are separate entries in the source; they are usually repeats but may differ in a detail not shown here. Equal entries are not always repeated. A number with no mark means an inactive call. Records with an inconclusive call do not appear. Active and inactive are the calls of the source. Unless noted, calls come from the whole dose curve; as a rule, active = well fitted curve in the direction sought with a large enough effect; inconclusive = small, poorly fitted or top-dose-only effect, or another doubt; inactive = no such curve, though single readings can be large; an effect the other way counts as inactive or inconclusive.

Nuclear receptor subfamily 1 group I member 2 (Rattus norvegicus), sequence (Q9R1A7 whole entry, looked up): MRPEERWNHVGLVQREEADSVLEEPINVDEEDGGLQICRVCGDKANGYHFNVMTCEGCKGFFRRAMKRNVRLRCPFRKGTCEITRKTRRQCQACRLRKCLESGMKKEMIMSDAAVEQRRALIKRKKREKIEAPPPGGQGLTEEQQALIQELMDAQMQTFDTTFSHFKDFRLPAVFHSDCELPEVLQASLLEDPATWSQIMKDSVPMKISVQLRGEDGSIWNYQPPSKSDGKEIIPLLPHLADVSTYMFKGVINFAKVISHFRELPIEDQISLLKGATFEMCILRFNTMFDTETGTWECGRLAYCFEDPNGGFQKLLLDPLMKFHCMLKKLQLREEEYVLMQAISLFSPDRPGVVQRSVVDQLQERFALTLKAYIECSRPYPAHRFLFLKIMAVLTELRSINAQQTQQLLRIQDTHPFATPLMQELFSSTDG

`Cc1c(N)c(=O)n(-c2ccccc2)n1C`: the Potency result in test [1], in test [2] and in test [4] was “inactive” throughout. Moreover, the activity, negative = cell killing in test [3] (setting [7]) was -1.09%; in test [3] (setting [8]), -6%; in test [3] (setting [9]), -16.4%; in test [3] (setting [10]), -17.4%.
Take `CC(=O)c1ccc(OCC(=O)N2CCCCC2)cc1`: the Potency entry in test [1] and in test [2] was “inactive” each time. For the same compound, the activity, negative = cell killing in test [3] (setting [11]) was -9.55%; in test [3] (setting [12]), -17.5%; in test [3] (setting [13]) it was -29.4%; in test [3] (setting [14]), -5.72%.
Consider `O=C(OCc1ccccc1)c1ccccc1`, for which the Potency entry in test [1] and in test [2] was “inactive” in each case. The activity, negative = cell killing in test [3] (setting [11]) was -4.23%; in test [3] (setting [12]), -19%; in test [3] (setting [13]), -13.2%; in test [3] (setting [14]), -10.1%. Moreover, in test [5], the max response is -3.55%. Besides, in test [6], the call was inactive.
Consider `CC(C(=O)O)c1ccc(C(=O)c2cccs2)cc1` (stereo not given), for which the Potency entry in test [1] and in test [2] was “inactive” in each case. The activity, negative = cell killing was 9.23% in test [3] (setting [7]), -14.5% in test [3] (setting [8]), -0.88% in test [3] (setting [9]) and -13% in test [3] (setting [10]).
Consider `O=C(O)Cc1ccc(-c2ccccc2)cc1`, for which the Potency result in test [1], in test [2] and in test [4] was “inactive” each time. Moreover, the activity, negative = cell killing in test [3] (setting [7]) was 2.3%; in test [3] (setting [8]) it was -5.31%; in test [3] (setting [9]), -13.6%; in test [3] (setting [10]) it was -23.3%.
As for `CCCCCCCCCCCCCCCC(=O)OC(C)C`, the Potency result in test [1] and in test [2] was “inactive” each time. Moreover, the activity, negative = cell killing in test [3] (setting [11]) was -2.41%; in test [3] (setting [12]), -2.14%; in test [3] (setting [13]) it was -26.7%; in test [3] (setting [14]), 4.29%. Also, the max response in test [5] is -0.444%. Further, in test [6], the call was inactive.
Regarding `CCOC(=O)c1ccccc1O`, the Potency result in test [1] and in test [2] was “inactive” each time. Besides, the activity, negative = cell killing is -4.37% and -22.2% in test [3] (setting [11]); -0.79% and -11.1% in test [3] (setting [12]); -24.1% in test [3] (setting [13]); -28.6% and -1.56% in test [3] (setting [14]).
`O=C(O)[C@H](CC(=O)N1C[C@H]2CCCC[C@H]2C1)Cc1ccccc1`: the Potency entry in test [1] and in test [2] was “inactive” each time. Besides, the activity, negative = cell killing is -13.2% in test [3] (setting [11]), -11.7% in test [3] (setting [12]), -25.9% in test [3] (setting [13]) and -20.5% in test [3] (setting [14]).
Turning to `CC(C(=O)O)c1ccc2c(c1)[nH]c1ccc(Cl)cc12` (stereo not given), the Potency result in test [1] and in test [2] was “inactive” in each case. Also, the activity, negative = cell killing is -6.45% in test [3] (setting [11]), -15.7% in test [3] (setting [12]), -16.3% in test [3] (setting [13]) and -19.6% in test [3] (setting [14]).
As for `N=C(N)N`, the Potency result in test [1], in test [2] and in test [4] was “inactive” each time. Moreover, the activity, negative = cell killing was -7.3% in test [3] (setting [11]), -23.5% in test [3] (setting [12]), -16.6% in test [3] (setting [13]) and -13.1% in test [3] (setting [14]).
Regarding `C[C@H](O)[C@H](O)[C@H]1CNc2nc(N)[nH]c(=O)c2N1`, the Potency entry in test [1] and in test [2] was “inactive” throughout. The activity, negative = cell killing in test [3] (setting [11]) was -2.46%; in test [3] (setting [12]) it was 16.1%; in test [3] (setting [13]), -18.9%; in test [3] (setting [14]) it was 11.1%.
For `Cc1[nH]cnc1CN1CCc2c(c3ccccc3n2C)C1=O`, the Potency entry in test [1], in test [2] and in test [4] was “inactive” each time. Further, the activity, negative = cell killing is -8.52% in test [3] (setting [11]), -4.04% in test [3] (setting [12]) and -28.6% in test [3] (setting [14]). In test [3] (tumour line A), the Potency is 10 µM (active).
Take `COc1cc(/C=C/C(=O)N2CCN(CC(=O)N3CCCC3)CC2)cc(OC)c1OC`: the Potency result in test [1] and in test [2] was “inactive” in each case. Also, the activity, negative = cell killing was -11% in test [3] (setting [11]), -1.45% in test [3] (setting [12]), -40.7% in test [3] (setting [13]) and -18.6% in test [3] (setting [14]).
On to `C=CCCCCCCCCC(=O)O`, for which the Potency result in test [1] and in test [2] was “inactive” throughout. For the same compound, the activity, negative = cell killing in test [3] (setting [11]) was -14.2%; in test [3] (setting [12]), -8.73%; in test [3] (setting [13]), -10.4%; in test [3] (setting [14]), 6.77%. For the same compound, in test [5], the max response was 0.475%. In addition, the compound was called inactive in test [6].
On to `CCCCCCCCCCCCCCCCCC(=O)O`, for which the Potency result in test [1] and in test [2] was “inactive” each time. The activity, negative = cell killing was -6.65% in test [3] (setting [11]), -11.1% in test [3] (setting [12]), -19.5% in test [3] (setting [13]) and -22.7% in test [3] (setting [14]). Besides, the max response in test [5] was 1.24% and 3.12% and 0.368%. Besides, the compound was classed as inactive in test [6].
Take `CC(C)OC(=O)c1cc(C(=O)OC(C)C)cc([N+](=O)[O-])c1`: the Potency result in test [1], in test [2] and in test [4] was “inactive” each time. The activity, negative = cell killing was -39.8% in test [3] (at 91.6 µM (top of the series), tumour line A); -8.41% in test [3] (at 91.6 µM (top of the series), tumour line B); -19.6% in test [3] (at 91.6 µM (top of the series), tumour line D); 10.5% in test [3] (at 99.2 µM (top of the series), tumour line C). In addition, the max response in test [5] is 14.5%. The compound was called inactive in test [6].
As to `CN(C)[C@@H]1C(=O)C(C(=O)NCN2CCCC2)=C(O)[C@@]2(O)C(=O)C3=C(O)c4c(O)cccc4[C@@](C)(O)C3C[C@@H]12` (stereo not given in full), the Potency entry in test [1] and in test [2] was “inactive” throughout. Moreover, the activity, negative = cell killing in test [3] (setting [7]) was -9.38%; in test [3] (setting [8]), -5.39%; in test [3] (setting [9]), 11.2%; in test [3] (setting [10]), -7.96%; in test [3] (setting [11]) it was -10.2%; in test [3] (setting [12]), -31.8%. In addition, in test [3] (setting [14]), the activity, negative = cell killing was 27.9%.
